Data from PubChem BioAssay (NCI).
About 83,000 compounds went through this panel and 20% of them were active in at least one assay; those are over-represented in the sample as a whole.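 Assay: single dose, 48 h. Readout: percent growth (0 = no net growth; negative = cell death). Active: <10.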 Values without a mark were called inactive. Activity calls are given as the source filed them.

test system: ACHN renal; assay: NCI-60 one-dose screen, 48 h (100 = growth as untreated, 0 = no growth, -100 = all killed); conditions: 10 µM unless noted
Protocol: Growth inhibition of the ACHN human tumor cell line is measured as a screen for anti-cancer activity. Cells are grown in 96 well plates and exposed to the test compound for 48 hours. Compounds are tested at a single concentration, which is 10^-5 M for most compounds. The reported endpoint is percent growth (GI% or GIPRCNT), where numbers from 0 - 100% represent growth inhibition, and numbers from -100% - 0 represent cell death. For example, a value of 40 represents 60% growth inhibition. A value of 0 means no net growth occurred over the course of the experiment. A value of -40 indicates 40% of cells at the beginning of the experiment died by the end of the experiment. A value of -100 means all cells are dead at the end of the experiment.
NCI-60 Human Tumor Cell Lines Screen was performed using the standard one-dose NCI protocol, which is described in more detail at https://dtp.cancer.gov/discovery_development/nci-60/default.htm.
Compounds with GIPRCNT values below 10 were considered active. Activity score was based on GIPRCNT using the following formula: […]
Score is 0 for GIPRCNT values of 100 or above, 50 for GIPRCNT values of 0, and 100 for GIPRCNT values of -100.

With `NC1=C(Cl)C(=O)c2ccc(S(N)(=O)=O)cc2C1=O` the growth was -95.6% (active).
With `CC(=O)OCCC/C(=C/c1cc2ccccc2c2ccccc12)[N+](=O)[O-]` the growth was -91.7% (active).
With `O=C1/C(=C(/c2ccccc2)N2CCOCC2)Cc2ccccc21` the growth was -39.6% (active).
`CC/C=C\C/C=C\C[C@H]1C/C=C2/C(=O)C=C[C@@H]2C/C=C\CCC(=O)O1` was tested, and the growth was -78.9% (active).
For `CCCCC[C@H]1C/C=C2/C(=O)C=C[C@@H]2C/C=C\CCCC(=O)O1`, the growth was -91% (active).
In the case of `CN(C)c1ccc(N=Nc2ccccn2)c(O)c1`, the growth is reported as 6.69% (active).
For `COc1cc2c(cc1O)CC[C@@H]1[C@@H]2CC[C@]2(C)[C@@H](OCCCN(C)C)CC[C@@H]12`, the growth was -62.8% (active).

Point of comparison: `O=C(CN1CCCCC1)Nc1ccc2oc(=O)ccc2c1`, growth 111%. Against it:
- CCCn1c(=O)[nH]c(N)c([C@H]2c3ccccc3Oc3[nH]c(=O)n(CCC)c(=O)c32)c1=O — lower, 73.6%
- O=Nc1c(O)c(Cl)cc2ccccc12 — lower, 65.3%
- O=C(O)c1ccc(NC(=O)c2ccc(-c3cccc([N+](=O)[O-])c3)o2)cc1 — lower, 104%
- N=C(N)c1ccc(-c2ccc(-c3ccc4ccccc4c3)s2)s1 — lower, 25.7%
- CCc1nnc(CNc2ccc(Cl)cc2)o1 — lower, 86.8%
- N#Cc1nnn(-c2ccc(S(N)(=O)=O)cc2)c1NCC(=O)c1ccccc1 — lower, 99.5%
- O=C1c2cc3c(cc2-c2c1c1ccc(Cl)cc1c(=O)n2CCCN1CCOCC1)OCO3 — lower, 13.1%
- FC(F)(F)Oc1ccc2nc3nc4ccc[nH]c4cc3c2c1 — lower, 56.4%
- Cc1ccc2c(C(C[N+](=O)[O-])c3ccco3)c(-c3ccccc3)[nH]c2c1 (stereo not given) — lower, 30.6%
- CN(C)C(=S)N=Nc1c(O)[nH]c2ccccc12 — lower, 16.9%
- Cn1cc(-c2nonc2-c2cn(C)c3ccc(F)cc23)c2cc(F)ccc21 — lower, 70.3%
- CCNC(=O)Oc1ccc(/C(=C(\C)c2ccc(Cl)cc2)c2ccc(OCCN(CC)CC)cc2)cc1 — lower, 71.3%
- CSc1nc2c(c(=O)[nH]1)C1(C(=O)Nc3ccccc31)c1c(nc(SC)[nH]c1=O)N2 — lower, 103%
- CCOc1ccc(C(C)=O)cc1NC(=O)c1cccc(-c2nnn(CC)n2)c1 — lower, 50.8%
- O=C(Cc1ccc(/C=C/C(=O)c2ncc[nH]2)cc1)Nc1ccc(F)cc1 — lower, 46.4%
- CC(C)(CCCN=C(N)Nc1ccc(Cl)cc1)c1ccc(F)cc1 — lower, 67.4%
- CSc1nc(NCCO)c(C#N)c(-c2cccc([N+](=O)[O-])c2)n1 — lower, 93%
- O=C(C(=O)c1ccc2c(c1)OCO2)c1ccc2c(c1)OCO2 — the same, 111%
- CN(C)CCN1C(=O)c2cccc3c(N)ccc(c23)C1=O — lower, 12.8%
- CCCCCCN(CCCCCC)CCC(O)c1ccc2ccccc2c1 (stereo not given) — lower, 68.7%
- CC(=O)c1nc2ccccc2n1CC(=O)c1cccc(Cl)c1 — lower, 51.3%
- COc1cccc(-c2nc3sccn3c2-c2ccnc(NCCNS(=O)(=O)c3ccc(F)cc3)c2)c1 — lower, 13%
- NC(=O)c1cc(Cl)ccc1NC(=O)/C=C/c1ccccc1 — lower, 59.8%
- COCCNc1ccc2c3c(cccc13)C(=O)N(CCN(C)C)C2=O — lower, 11.9%
- O=C(Nc1cccc2[nH]c(C(F)(F)F)nc12)c1ccc(-n2cnnn2)cc1 — lower, 99.5%
- CNC(=O)c1cc(Oc2ccc(NC(=O)Nc3ccc(Cl)c(SC)c3)c(F)c2)ccn1 — lower, 52.6%
- O=c1c2c3c(sc2nc(N/N=C/c2cn(-c4ccccc4)nc2-c2ccc(Cl)cc2)n1Cc1ccccc1)CCCC3 — higher, 117%
- NCCNc1nc(Nc2ccc(-c3nc4ccccc4[nH]3)cc2)c2cn[nH]c2n1 — lower, 91.9%
- COc1ccc(N=Nc2nccs2)c(O)c1 — lower, 18.4%
- O=C1C=C(O)C(=O)C(CC2=C(O)C(=O)C=C(O)C2=O)=C1O — lower, 97.5%

`Cc1cc(C)nc(SC2=C(Nc3ccc(C)c(Cl)c3)C(=O)N(Cc3ccccc3)C2=O)n1` gave a growth of 81% [30 µM].

`Cc1ccc2c(C(C[N+](=O)[O-])c3ccccc3)c(-c3ccccc3)[nH]c2c1` (stereo not given) gave a growth of 36.7% [9.5 µM].
